NOD2 RIPK2 PPI: blocks binding of human NOD2 to RIPK2 | CHO BLA complementation NOD2-RIPK2, CCF4 ratio | inhibition, % at 4.98 µM | actives 0.38% (n = 360,000) | AID 624267 | O43353; in the data active means inhibition above about 21%;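 further: 0% = vehicle only and 100% = reference blocker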
TLR9-MyD88 inh: TLR9-MyD88 interaction inhibition; AID 504734; actives 0.21% (n = 340,000); CHO BLA complementation TLR9-MyD88, CCF4 FRET ratio; Q9NR96+Q99836; inhibition, % at 4.98 µM;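 active means inhibition above the mean over all tested compounds plus 3 SD, cut at about 21% in these data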;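 further: 0% = DMSO only wells and 100% = clavulanate BLA inhibitor control wells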
Target sequence (Q99836 whole entry, looked up): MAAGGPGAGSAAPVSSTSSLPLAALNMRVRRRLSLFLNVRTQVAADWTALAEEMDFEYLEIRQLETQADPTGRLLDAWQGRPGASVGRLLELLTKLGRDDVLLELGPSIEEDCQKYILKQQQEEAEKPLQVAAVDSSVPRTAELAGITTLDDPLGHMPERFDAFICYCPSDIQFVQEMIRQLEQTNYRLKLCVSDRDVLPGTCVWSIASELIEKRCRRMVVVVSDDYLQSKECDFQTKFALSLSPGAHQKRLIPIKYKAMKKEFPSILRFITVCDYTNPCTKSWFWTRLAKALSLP
Target sequence (Q9NR96 whole entry, looked up): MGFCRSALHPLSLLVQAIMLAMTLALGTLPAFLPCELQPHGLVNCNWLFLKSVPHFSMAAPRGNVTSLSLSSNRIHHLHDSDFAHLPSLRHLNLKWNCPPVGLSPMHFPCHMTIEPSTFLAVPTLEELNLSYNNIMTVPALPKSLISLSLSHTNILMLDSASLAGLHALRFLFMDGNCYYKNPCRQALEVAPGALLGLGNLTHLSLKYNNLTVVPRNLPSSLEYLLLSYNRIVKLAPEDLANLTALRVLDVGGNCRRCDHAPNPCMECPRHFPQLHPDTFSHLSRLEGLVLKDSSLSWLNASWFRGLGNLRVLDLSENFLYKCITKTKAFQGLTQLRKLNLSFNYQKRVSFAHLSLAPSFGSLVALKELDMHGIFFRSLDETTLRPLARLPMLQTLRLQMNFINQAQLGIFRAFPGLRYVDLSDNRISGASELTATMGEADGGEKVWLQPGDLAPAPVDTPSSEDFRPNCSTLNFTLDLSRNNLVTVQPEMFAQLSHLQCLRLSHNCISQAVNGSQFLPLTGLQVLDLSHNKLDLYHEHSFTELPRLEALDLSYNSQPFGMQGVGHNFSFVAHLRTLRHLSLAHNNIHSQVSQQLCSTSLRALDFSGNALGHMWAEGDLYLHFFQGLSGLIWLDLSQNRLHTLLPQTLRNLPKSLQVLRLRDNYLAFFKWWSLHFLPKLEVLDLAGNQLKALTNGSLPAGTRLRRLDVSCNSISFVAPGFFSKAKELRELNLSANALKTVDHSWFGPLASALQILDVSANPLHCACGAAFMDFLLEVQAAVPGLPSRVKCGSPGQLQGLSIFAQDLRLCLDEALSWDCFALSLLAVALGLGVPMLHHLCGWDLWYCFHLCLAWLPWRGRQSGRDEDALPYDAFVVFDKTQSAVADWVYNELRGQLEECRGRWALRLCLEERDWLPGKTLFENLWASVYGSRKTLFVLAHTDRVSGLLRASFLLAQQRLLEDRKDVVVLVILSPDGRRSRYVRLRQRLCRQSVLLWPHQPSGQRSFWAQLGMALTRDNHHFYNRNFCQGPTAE
Exocytosis inh: lytic granule exocytosis inhibition; TALL-104 LAMP-1 surface exposure, flow cytometry; cells stimulated with thapsigargin and PMA; AID 651702; actives 0.66% (n = 360,000); inhibition, % at 10 µM;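 active means inhibition above about 55%, limit read from the data; inconclusive means no clear call, values can overlap the other calls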
PRMT1 inh: PRMT1 (human) inhibition, primary screen. inhibition, % at 2.79 µM. actives 1.3% (n = 370,000). AID 652257. recombinant PRMT1, activity-based probe fluorescence polarization. Q99873;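 active means inhibition above about 21% made by adding two undisclosed values, limit read from the data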
ABHD5-PLIN5 inh: ABHD5-PLIN5 protein interaction inhibition. Split G. princeps luciferase complementation, luminescence, 4 h. AID 602281. actives 0.78% (n = 360,000). Q00G26+Q8WTS1. inhibition, % at 4 µM;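 active means inhibition above the mean inhibition across every tested compound plus 3 SD, cut at about 22% in these data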;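 further: 0% = DMSO only wells and the 100% control is not disclosed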
TLR4-MyD88 BLA: blocks binding of human TLR4 to MyD88. inhibition, % at 8.4 µM. O00206+Q99836. HeLa CL3-4 TLR4/MyD88 BLA complementation, FRET ratio. AID 861. actives 0.18% (n = 200,000); in the data active means inhibition above about 25%;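 further: 0% = vehicle and 100% = reference inhibitor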
ABHD5-PLIN5 conf: ABHD5-PLIN5 interaction inhibition, confirmed | shares compounds with ABHD5-PLIN5 inh | biochemical ABHD5-PLIN5 interaction, luminescence | inhibition, % at 4 µM | actives 67% (n = 2,200); in the data active means inhibition above about 23%;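 further: 0% = DMSO vehicle wells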
HNF4 split-luc: active in HNF4 split-luciferase counter-screen for ABHD5-PLIN5 inhibitors; actives 77% (n = 2,200); HNF4 dimerization, luminescence, biochemical; shares compounds with ABHD5-PLIN5 inh; inhibition, % at 4 µM;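 active means mean inhibition across replicate wells exceeding the computed hit threshold, cut at about 13% in these data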;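 further: light from luciferase halves that rejoin when HNF4 fusion proteins dimerize; 0% = DMSO only wells and the 100% control is not given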
NOD2 RIPK2 conf: NOD2-RIPK2 interaction inhibition confirmed; shares compounds with NOD2 RIPK2 PPI; inhibition, % at 4.98 µM; actives 70% (n = 1,200); CHO cells, NOD2-RIPK2 BLA complementation, CCF4 FRET; AID 624370;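 active means mean inhibition across replicates above a set limit taken from the earlier primary screen, cut at about 21% in these data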;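 further: 0% = DMSO-only wells and the high end = clavulanate BLA-blocked wells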
BLA counter: counter-screen for NOD2-RIPK2 interaction inhibitors: BLA reporter | CHO BLA reporter, CCF4 FRET ratio, counterscreen | actives 57% (n = 1,200) | inhibition, % at 4.98 µM | shares compounds with NOD2 RIPK2 PPI | AID 624371;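 active means mean inhibition above the low-control mean inhibition plus three low-control SD, cut at about 11% in these data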;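 further: 0% = DMSO only wells and 100% = clavulanate high control wells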
Granule exo CP1: lytic granule exocytosis inhibition; shares compounds with Exocytosis inh; actives 11% (n = 1,500); inhibition, % at 10 µM; AID 651954; TALL-104 cells, LAMP-1 externalization, flow cytometry; stimulated with PMA plus thapsigargin; in the data active means inhibition above about 60%;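 further: 0% = stimulated vehicle wells and 100% = unstimulated wells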
PRMT1 confirm: PRMT1 (human) inhibition, FP confirmation. AID 687036. recombinant His-PRMT1, activity-based probe fluorescence polarization. actives 42% (n = 3,300). shares compounds with PRMT1 inh. inhibition, % at 2.79 µM;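 active means mean inhibition across replicates above the hit cutoff derived for the earlier primary screen, cut at about 22% in these data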
An asterisk follows results filed as active; ? = inconclusive; . = not tested or not shown. The list is not random: actives were taken first. Their share in the collection is about 2.6%.

SMILES	NOD2 RIPK2 PPI	TLR9-MyD88 inh	Exocytosis inh	PRMT1 inh	ABHD5-PLIN5 inh	TLR4-MyD88 BLA	NOD2 RIPK2 conf	BLA counter	others
O=c1[nH]sc2cc(F)ccc12	10	3	33	73*	81*	2	.	.	ABHD5-PLIN5 conf=40*;HNF4 split-luc=113*;PRMT1 confirm=69*
O=C(c1ccccc1)C(Cc1ccccc1)N1CCOCC1 (stereo unspecified)	-8	6	1	1	-4	.	.	.
C=CCNC(=O)c1c(N)n(Cc2ccco2)c2nc3ccccc3nc12	-14	-10	7	25*	36*	-12	.	.	ABHD5-PLIN5 conf=50*;HNF4 split-luc=66*;PRMT1 confirm=9
COC(=O)C1=C(C(=O)OC)C2OC1c1cc3ccccc3cc12	88*	18	5	64*	81*	.	86*	19*	ABHD5-PLIN5 conf=78*;HNF4 split-luc=109*;PRMT1 confirm=46*
CCOC(=O)CSCCOc1ccc(C=C2C(=O)NC(=O)NC2=O)cc1OC	-7	.	3	6	4	2	.	.
NC1C2CN3CCN(C2)CC1(c1ccccc1)C3 (stereo unspecified)	-5	-15	-9	-1	-6	.	.	.
COc1ccc(-c2ccc3c(c2)CN(c2cccc(Cl)c2)Cc2cnnn2-3)cc1	11	.	88*	3	6	.	.	.	Granule exo CP1=-12
CCOC(=O)C1=C(C(=O)OCC)C2(c3ccccc3)c3ccccc3C1(C)N2C (stereo unspecified)	.	.	.	-5	.	.	.	.
O=c1[nH]c(=O)n(-c2ccc(F)cc2)c(O)c1/C=C1\C=Nc2ccccc21	6	6	56*	3	20	.	.	.	Granule exo CP1=-3
CCOC(=O)CC[C@@H]1CC[C@]2(CCCN(Cc3ccccn3)C2)O1	.	.	.	3	.	.	.	.
CC(=O)OCC12CC(OC(=O)CC(C)C)C(C)=CC1OC1C(O)C(OC(C)=O)C2(C)C12CO2 (stereo unspecified)	23*	-10	-7	1	2	.	23*	-7
COc1ccc2c(c1)c(CCN)c(C)n2Cc1ccccc1	-6	3	25	-3	6	.	.	.
COc1ccc2ccc(O)c(CN3CC=C(c4ccccc4)CC3)c2c1	-6	-23	92*	2	4	-14	.	.	Granule exo CP1=17
CCCN1CCc2cc(O)cc3c2[C@H]1Cc1ccc(O)c(O)c1-3	7	-3	65*	77*	-6	.	.	.	Granule exo CP1=-13
CC1CC(C)CC(C)C(O)C(C#N)=CC=CCC(C2CCCC2C(=O)O)OC(=O)CC(O)C(C)C1 (stereo unspecified)	30*	6	2	4	-6	.	28*	-5
COC(=O)C1C(c2ccc(I)cc2)CC2CCC1N2C (stereo unspecified)	.	.	.	-2	.	.	.	.
O=C1NC2C(=CC(O)C(O)C2O)c2cc3c(c(O)c21)OCO3 (stereo unspecified)	30*	-1	0	2	-11	.	27*	-7
COc1cc(/C=C/c2nc3ccccc3c(=O)n2-c2cccc(O)c2)ccc1O	21*	14	12	0	6	.	5	14*
O=C1NC2C(O)C(O)C(O)C(O)C2c2cc3c(c(O)c21)OCO3 (stereo unspecified)	22*	4	-4	-3	2	.	29*	-2
O=C(O)C(Br)Br	.	.	.	-1	.	.	.	.
CCCCc1ncc(CN2CCCC(C(=O)c3ccc(SC)cc3)C2)[nH]1 (stereo unspecified)	-9	4	5	1	-1	2	.	.
CCC1CN1P(=O)(N1CCCC1)N1CC1CC (stereo unspecified)	3	-4	0	-3	3	.	.	.
COc1ccc(-c2nc3ccc(C(=O)N4CCC5(CC4)OCCO5)cc3nc2-c2ccc(OC)cc2)cc1	5	2	9	0	15	.	.	.
COc1ccc(C[C@H]2NC[C@H](O)[C@H]2OC(C)=O)cc1	26*	15	-4	2	-1	.	29*	1
CCOc1ccccc1CN1C2CCC1CC(c1ccc(C)cc1)C2 (stereo unspecified)	-3	-10	67*	0	-5	.	.	.	Granule exo CP1=-13
SMILES	NOD2 RIPK2 PPI	TLR9-MyD88 inh	Exocytosis inh	PRMT1 inh	ABHD5-PLIN5 inh	TLR4-MyD88 BLA	NOD2 RIPK2 conf	BLA counter	others
N#CC1=C(N)Oc2c(c(=O)oc3ccccc23)C1c1ccc([N+](=O)[O-])o1 (stereo unspecified)	0	-1	0	11	-1	5	.	.
FC(F)(F)Oc1ccc(C2NCc3ccccc3-n3cccc32)cc1 (stereo unspecified)	-6	8	59*	0	-2	.	.	.	Granule exo CP1=-15
COC(=O)C1=C(c2ccc(OC(F)(F)F)cc2)C[C@@H]2CC[C@H]1N2C(=O)N1CCc2cc(OC)c(OC)cc2C1	.	.	.	-1	.	.	.	.
N#CC1c2ccccc2-n2nncc2CN1Cc1cc(Cl)cc(Cl)c1 (stereo unspecified)	59*	13	25	2	96*	.	43*	-2
COc1ccc(CCNC2CCCCC2)cc1	5	0	-1	-1	7	-13	.	.
O=C1NC(=O)C(=Cc2cc3c(cc2[N+](=O)[O-])OCO3)C(=O)N1	2	5	1	13	21	0	.	.
C[n+]1c(-c2ccccc2)c2cc(N)ccc2c2ccc(N)cc21	28*	11	5	66*	-19	.	-1	-3
COCCNC(=O)c1c(N)n(Cc2ccco2)c2nc3ccccc3nc12	3	-2	2	12	18	9	.	.
COc1ccc(/C=C2\C(=O)NC(=O)N(CCC3=CCCCC3)C2=O)c(OC)c1	-8	5	28	8	-16	1	.	.
C=C1C(=O)OC2CC3(C)OC3C3OC3C3=CC(OC3=O)C12 (stereo unspecified)	44*	.	40	44*	100*	.	67*	18*	ABHD5-PLIN5 conf=101*;HNF4 split-luc=111*;PRMT1 confirm=40*
